CHX counter: counter-screen for Shiga toxin inhibitors: cycloheximide protein synthesis inhibition. cell reporter, cycloheximide protein synthesis inhibition counterscreen. max response, %. 300,000 tested, 12% active; in the data active means max response mostly above about 13%, no sharp cut-off; inactive means mostly below about 14%; further: read at 38.3 µM for the half of the compounds with a filed dose
SARS PLpro yeast: SARS-CoV PLP inhibition in yeast; S. cerevisiae expressing SARS-CoV PLpro, growth rescue; Potency, µM (top dose mostly 32.9 µM), actives largely listed as activators; 330,000 tested, 0.19% active; calls by dose curve; further: nearly all actives have a fitted effect of over 55% in size
Shiga toxin inh: Shiga toxin inhibition; AID 2315; inhibition, % at 38.7 µM; 290,000 tested, 9.2% active; Vero cells, Shiga toxin protein synthesis inhibition reporter; in the data active means inhibition mostly above about 28%, no sharp cut-off; inactive means mostly below about 43%
Pf growth 96h: P. falciparum growth inhibition at 96 hours. 320,000 tested, 6.9% active. Potency, µM (top dose mostly 28.7 µM), most hits filed as inhibitors. P. falciparum luciferase reporter growth, 96 h. AID 504834
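Erythrocytes infected with luciferase-expressing P. falciparum were dispensed at 2% hematocrit and 0.05% parasitemia (final), then incubated with compounds 96 hours at 37 C in 5% CO2. Luminescence after detection reagent addition reported growth.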
AMA1 RON2 block: inhibitors of Plasmodium falciparum AMA1-RON2 interaction | Potency, µM (titrated, usually from 58.2 µM), hits mostly inhibitors | 360,000 tested, 0.2% active | AlphaScreen AMA1-biotinylated RON2 peptide binding; further: nearly all actives have a fitted effect of over 45% in size
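AMA1 (3D7) with his tag at 25 nM final met compounds first, then biotinylated RON2 peptide at 25 nM; detection used donor plus acceptor beads, 10 µg/mL apiece, read by AlphaScreen after 30 min at room temperature.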
Pf growth 48h: P. falciparum growth inhibition at 48 hours (one generation); P. falciparum luciferase growth in erythrocytes, 48 h; 310,000 tested, 5.9% active; AID 504832; Potency, µM (highest dose often 28.7 µM), most hits filed as inhibitors
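Luciferase-expressing parasites in RBCs, 2% Hct / 0.1% parasitemia final; RPMI 1640 + 0.5% Albumax; 37 C, 5% CO2, one generation; luminescence read-out, lower signal = inhibition.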
Each line names hits and unclear results; the compound was inactive in the other large screens. Sampled rows, rich in hits. Any-hit rate of the full collection: about 19%. Unless noted, the call rests on the fitted dose curve; in most records, active means well fitted curve in the direction sought with a large enough effect; inconclusive means small, poorly fitted or top-dose-only effect, or another doubt; inactive means no such curve, though single readings can be large; an effect the other way counts as inactive or inconclusive.

CCN(C(=O)COC(=O)/C(C#N)=C/c1ccc(OC)cc1)C1CCS(=O)(=O)C1 (stereo not drawn)	none (no result: CHX counter, Shiga toxin inh)
O=C(N/N=C/c1ccccc1Cl)c1ccncc1	none
COc1cccc(/C=N/n2c(C)nc3ccccc3c2=O)c1O	none (no result: Pf growth 48h)
CCC1(C)Cc2nc3[nH]c(=S)n(-c4ccccc4)c(=O)c3cc2CO1 (stereo not drawn)	Pf growth 96h 7.4µM
CC(=O)Nc1sc(/C(C#N)=C/c2ccc(Cl)c(Cl)c2)nc1-c1ccc(C)cc1	none
CC(=O)Nc1ccc2c(c1)C(C)(C)C(C)N2C (stereo not drawn)	Pf growth 96h 10µM
CCCNC(=O)N[C@H]1C=C[C@H](CC(=O)NC2CCCCC2)O[C@@H]1CO	none (no result: CHX counter, SARS PLpro yeast, Shiga toxin inh, Pf growth 96h, Pf growth 48h)
CCCN1CCN(CC(O)COC(c2ccc(OC)cc2)c2ccc(OC)cc2)CC1 (stereo not drawn)	none
CCCSc1nn2c(=O)c3ccccc3nc2s1	CHX counter 39, Shiga toxin inh 66 (no result: Pf growth 48h)
CC(C)NC(=S)N=Nc1c(O)[nH]c2ccc(C(C)C)cc12	Pf growth 96h inconclusive, Pf growth 48h 8.3µM
O=C(c1ccco1)N1CCN(C(c2cccs2)c2nnnn2C2CCCC2)CC1 (stereo not drawn)	Pf growth 96h inconclusive
COc1ccccc1NS(=O)(=O)c1cccc(C(=O)NCC(c2ccco2)N2CCCCC2)c1 (stereo not drawn)	Pf growth 96h inconclusive, Pf growth 48h 5.2µM (no result: CHX counter, Shiga toxin inh)
CCN(CC)C(=O)[C@H]1C[C@H](CC(=O)NCc2cccc(C(F)(F)F)c2)C(=O)N2CCc3c([nH]c4cc(-c5ccco5)ccc34)[C@]12C	none (no result: CHX counter, Shiga toxin inh, Pf growth 96h, Pf growth 48h)
COC(=O)c1ccccc1S(=O)(=O)N(Cc1cc2cc3c(cc2[nH]c1=O)OCO3)C1CCCCC1	Pf growth 48h 8.3µM (no result: AMA1 RON2 block)
NC(=O)c1nsc(C(=O)N(c2cccc(F)c2)C(C(=O)NC2CCCC2)c2ccco2)c1N (stereo not drawn)	none
COc1ccc(-c2cc(C(=O)N3CCc4ccccc4C3)no2)cc1OC	Pf growth 96h inconclusive
CCC(CC)NC(=O)CSc1ccc(S(=O)(=O)N2CCCCC2)cn1	Pf growth 96h inconclusive (no result: CHX counter, Shiga toxin inh)
COc1cc(CNCCNC(=O)c2nonc2N)ccc1OCc1ccc(Cl)cc1	Pf growth 48h inconclusive
CCOC(=O)CN(C(=O)CSc1nnc(COc2ccc(OC)cc2)n1C)c1ccccc1	Pf growth 96h 11.7µM, Pf growth 48h inconclusive
CCc1nnc(NS(=O)(=O)c2ccc(NC(=O)c3cccc(Cl)c3)cc2)s1	none
O=S(=O)(c1ccccc1)N1N=C(c2cccs2)CC1c1cccc(O)c1 (stereo not drawn)	Pf growth 96h inconclusive (no result: SARS PLpro yeast)
COc1ccc(/C=C2\SC(=O)N(CCC(=O)Nc3ccccc3)C2=O)cc1OC	none
O=C(NCCOc1ccccc1)c1ccccc1[N+](=O)[O-]	Pf growth 96h inconclusive, Pf growth 48h inconclusive
Cc1nc2nc(-c3ccccc3)cn2nc1C	CHX counter 28, Shiga toxin inh 85 (no result: SARS PLpro yeast)
CCc1ccc(CNC(=O)CCCn2c(=O)c3cccn3c3cccnc32)cc1	none
COc1cc(C(=O)NCC(=O)NCC(c2ccco2)N2CCCCC2)cc(OC)c1OC (stereo not drawn)	Pf growth 96h 3.3µM, Pf growth 48h inconclusive (no result: CHX counter, Shiga toxin inh)
COCC(=O)n1nc(NCc2ccc(OC)cc2)nc1NCc1ccc(OC)cc1	none
COc1cccc2oc3ccc(C#Cc4ccccn4)cc3c(=O)c12	CHX counter 65.5, Shiga toxin inh 46.9
CC1CCCCC1NC(=O)CCCc1nc2ccccc2c(=O)[nH]1 (stereo not drawn)	CHX counter 7.8, Pf growth 96h inconclusive
Cc1cc(=O)oc2cc(OCC(=O)c3ccccc3)ccc12	CHX counter 17, Pf growth 96h 6.6µM
CCOc1ccc(-n2c(C)cc(/C=C3/C(=N)N4C(=NC3=O)SN=C4S(C)(=O)=O)c2C)cc1	Pf growth 96h 8.28µM, Pf growth 48h inconclusive
OC1(c2ccc(Br)cc2)CCN(Cc2cccc(Br)c2)CC1	Pf growth 96h 4.7µM, Pf growth 48h inconclusive
CC(C)NC(=S)N/N=C/c1c[nH]c2ccccc12	CHX counter 18, Shiga toxin inh 29, Pf growth 48h inconclusive
c1ccc(-n2cnc3cc(NCc4cccs4)ccc32)cc1	CHX counter 88, Shiga toxin inh 77
CN1CCN(C(=O)c2cc(-c3ccccc3)on2)CC1	CHX counter 38, Shiga toxin inh 109 (no result: Pf growth 96h)
Nc1nnc(SCc2cn3cc(Cl)ccc3n2)s1	CHX counter 28, Shiga toxin inh 84
COc1ccc(C(=O)N2CC3(CC(c4ccc(Cl)cc4)=NO3)C[C@H]2C(=O)NCC(N)=O)cc1 (stereo partly drawn)	none
O=C(Nc1nc2ccccc2n1CCN1CCCCC1)c1ccco1	Pf growth 96h inconclusive
CCOC(=O)C1(Cc2cccc(OC)c2)CCCN(C(=O)CSC)C1 (stereo not drawn)	none (no result: CHX counter, SARS PLpro yeast, Shiga toxin inh, Pf growth 96h, Pf growth 48h)
CS(=O)(=O)N1N=C(c2ccco2)CC1c1ccc(Br)cc1 (stereo not drawn)	CHX counter 20.9
COc1ccc(CCN2CC(C(=O)NCCc3ccc(C(F)(F)F)cc3)CCC2=O)cc1 (stereo not drawn)	SARS PLpro yeast inconclusive, Pf growth 96h inconclusive
N/C(=N\OC(=O)c1cc(Cl)ccc1Cl)c1ccccn1	CHX counter 25.2, Shiga toxin inh 64.2, Pf growth 96h inconclusive
CCCCn1c(SCC(=O)NNC(=O)c2ccco2)nnc1-c1ccco1	none
CCOc1cc(/C=C2/SC(=S)N(CC3CCCO3)C2=O)ccc1O (stereo not drawn)	Pf growth 48h inconclusive
CCN(CC)S(=O)(=O)c1ccc(C(=O)Nc2cccc(C)c2)cc1	Pf growth 48h inconclusive (no result: Pf growth 96h)
COc1ccc(S(=O)(=O)N2CCOCC2)cc1NC(=O)CSc1nnc(C2CC2)n1C	none (no result: CHX counter, Shiga toxin inh, Pf growth 96h, Pf growth 48h)
COc1ccc(S(=O)(=O)NNC(=O)Cc2csc(C)n2)cc1[N+](=O)[O-]	none (no result: CHX counter, Shiga toxin inh)
Cc1oc(-c2cccc(Cl)c2)nc1CS(=O)(=O)CC(=O)NCc1ccco1	none
Cn1cc(CNC(=O)Nc2ccc3c(c2)OCO3)cn1	CHX counter 15
C/C(=N\NC(=O)c1ccc(O)cc1O)c1cccnc1	CHX counter 40, Shiga toxin inh 73, Pf growth 96h inconclusive
